TRHR agonist – qHTS for Small Molecule Agonists and Allosteric Enhancers of Human TRH Receptor: Primary Screen for Agonists | Thyrotropin-releasing hormone receptor (Homo sapiens), P34981 | TRHR cells, calcium flux fluo-8, FDSS agonist mode | activation, % at 2 µM | 360,000 tested, 0.18% active; further: 0% is about no effect
Target sequence (P34981 whole entry, looked up): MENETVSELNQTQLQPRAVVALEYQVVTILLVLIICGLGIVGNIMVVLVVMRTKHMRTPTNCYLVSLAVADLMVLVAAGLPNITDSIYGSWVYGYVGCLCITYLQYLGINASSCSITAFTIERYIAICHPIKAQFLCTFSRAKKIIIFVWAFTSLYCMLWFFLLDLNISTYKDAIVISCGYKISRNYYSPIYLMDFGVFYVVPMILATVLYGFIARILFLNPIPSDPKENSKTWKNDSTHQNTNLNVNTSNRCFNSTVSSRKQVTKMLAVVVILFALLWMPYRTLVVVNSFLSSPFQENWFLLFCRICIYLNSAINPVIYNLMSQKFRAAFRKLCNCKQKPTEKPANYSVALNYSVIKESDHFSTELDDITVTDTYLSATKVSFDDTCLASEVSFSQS
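Fluo-8-loaded TRHR cells; 10 s baseline, compound added, kinetic Ca2+ fluorescence read 1/s, agonist mode.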
TRHR PAM – qHTS for Small Molecule Agonists and Allosteric Enhancers of Human TRH Receptor: Primary Screen for Enhancers | Thyrotropin-releasing hormone receptor (Homo sapiens), P34981 | TRHR cells, fluo-8 calcium fluorescence, EC20 TRH enhancement | enhancement, % at 2 µM | 360,000 tested, 0.66% active; in the data active means enhancement above about 30%; further: 0% is about no effect
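TRHR-expressing cells loaded with fluo-8 calcium dye were read kinetically (ex 480/em 530) during compound addition, then stimulated with an EC20 of TRH (10 nM final). Enhancement of the Gq-mediated intracellular calcium response was scored.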
D1 antag – Antagonist of Human D 1 Dopamine Receptor: qHTS | D(1A) dopamine receptor (Homo sapiens), P21728 | HEK293 TREx D1 cells, calcium flux, dopamine EC80; hits give low values | activity change, negative = inhibition, % at 10 µM | 360,000 tested, 3.2% active; in the data active means activity change below about -30%; further: on the % scale 0 is the no-effect control and ±100 the full control effect
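Antagonism measured as reduced calcium response to an EC80 dopamine addition following 180 s compound pre-read; cells were inducible HEK293 Trex D1 plated overnight at 30 C, read kinetically at 1 cycle/sec.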
D1 potentiator – Potentiators of Human D1 Dopamine Receptor: qHTS; 360,000 tested, 0.036% active; D(1A) dopamine receptor (Homo sapiens), P21728; AID 504651, 2011; HEK293 TREx D1 cells, calcium flux, dopamine EC20 potentiation; potentiation, % at 10 µM; in the data active means potentiation above about 30%; further: 0% is about no effect
D1 agonist – Allosteric Agonists of the Human D1 Dopamine Receptor: qHTS | D(1A) dopamine receptor (Homo sapiens), P21728 | HEK293 T-REx D1 cells, calcium flux, agonist mode | activation, % at 2 µM | 360,000 tested, 1% active | AID 504660, 2011; further: 0% is about no effect
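Inducible HEK293 T-REx D1 cells, force-coupled to calcium signalling, were plated at 4000 cells/well with tetracycline and held overnight at 30 C. After no-wash calcium dye loading, compound-evoked calcium rise over 180 s flagged agonists.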
The depositor's hits bear a star. Only some compounds are listed: those with a hit (about 4.7% of all), similar ones and a draw of the others. Unless noted, no stated cut-off is given here; in the data, active means activation above about 30%; inactive means the rest.

Results for CC(=O)Nc1ccc(NC(=O)CSc2cn(CC(=O)N(C(C)C)C(C)C)c3ccccc23)cc1 ?
TRHR agonist: 0; TRHR PAM: -2; D1 antag: -6; D1 potentiator: -2; D1 agonist: 1

What do the screens show for `CC(=O)c1ccc(OCC(O)CN2CCOCC2)cc1` (stereo not drawn)?
TRHR agonist: -1; TRHR PAM: 3; D1 antag: -35*; D1 potentiator: -3; D1 agonist: 1

Results for COc1ccc(CC(=O)N2CCc3ccccc32)cc1 ?
TRHR agonist: -1; TRHR PAM: 10; D1 antag: -1; D1 potentiator: -2; D1 agonist: 4

Results for Cc1ccsc1CCN1C(=O)N(c2ccc(F)cc2)C(=O)C1CC(=O)Nc1ccccc1 (stereo not drawn) ?
TRHR agonist: 0; TRHR PAM: -8; D1 antag: -30*; D1 potentiator: -4; D1 agonist: 4

How did CCCCN(CC)Cc1ccc(CNC(=S)Nc2cccc(F)c2)o1 do in these assays?
TRHR agonist: -2; TRHR PAM: -9; D1 antag: -1; D1 potentiator: -9; D1 agonist: 34*

How did N/C(=N\N=C\c1ccc([N+](=O)[O-])cc1)c1nonc1N do in these assays?
TRHR agonist: 0; TRHR PAM: -2; D1 antag: -43*; D1 potentiator: -20; D1 agonist: 3

How did O=C(CCCc1ccccc1)NC1CCSC1=O (stereo not drawn) do in these assays?
TRHR agonist: 0; TRHR PAM: -3; D1 antag: 1; D1 potentiator: 2; D1 agonist: 0

What do the screens show for `Cc1ccc(S(=O)(=O)N(C)c2ccc(OCC(=O)OCc3c(C)noc3C)cc2)cc1`?
TRHR agonist: 0; TRHR PAM: -1; D1 antag: -47*; D1 potentiator: -1; D1 agonist: 24

What do the screens show for `Cc1ccc(NC2=C/C(=N/S(=O)(=O)c3cccs3)c3ccccc3C2=O)cc1C`?
TRHR agonist: 2; TRHR PAM: 20; D1 antag: -45*; D1 potentiator: 0; D1 agonist: -2

How did CNC(=O)C1CCN(Cc2cc3ccccc3n2Cc2ccccc2C)CC1 do in these assays?
TRHR agonist: 0; TRHR PAM: 0; D1 antag: 25; D1 potentiator: -2; D1 agonist: 6

Results for O=C(CCSc1ccccc1Cl)Nc1cccc([N+](=O)[O-])c1 ?
TRHR agonist: -1; TRHR PAM: 0; D1 antag: -35*; D1 potentiator: -12; D1 agonist: 9

How did O=c1c2cc3c(cc2[nH]c(=S)n1CCN1CCOCC1)OCO3 do in these assays?
TRHR agonist: 0; TRHR PAM: -6; D1 antag: -50*; D1 potentiator: -3; D1 agonist: 1

What do the screens show for `CC(OC(=O)Cc1cccc(C(F)(F)F)c1)C(=O)Nc1ccc(Cl)cn1` (stereo not drawn)?
TRHR agonist: -1; TRHR PAM: 0; D1 antag: -2; D1 potentiator: -5; D1 agonist: 5

How did CCc1cccc(C)c1NC(=O)CCn1nc(C)c2c(C)n(-c3ccccc3)nc2c1=O do in these assays?
TRHR agonist: 0; TRHR PAM: -2; D1 antag: 3; D1 potentiator: 0; D1 agonist: 0

What do the screens show for `CCCCn1c(=N)c(S(=O)(=O)c2ccc(Cl)cc2)cc2c(=O)n3cccc(C)c3nc21`?
TRHR agonist: 0; TRHR PAM: 2; D1 antag: 10; D1 potentiator: -1; D1 agonist: -1

What do the screens show for `CNc1cnn(-c2ccccc2)c(=O)c1Cl`?
TRHR agonist: 0; TRHR PAM: 1; D1 antag: -71*; D1 potentiator: -1; D1 agonist: 2

Results for COc1ccc(N2CCN(C3(c4ccccc4)C(=O)c4ccccc4C3=O)CC2)cc1 ?
TRHR agonist: 0; TRHR PAM: 13; D1 antag: 14; D1 potentiator: -1; D1 agonist: 4

What do the screens show for `Cc1oc(-c2ccc(C(=O)NCCc3ccc(Cl)cc3)cc2)nc1CSc1ccccc1`?
TRHR agonist: 3; TRHR PAM: 0; D1 antag: 0; D1 potentiator: 1; D1 agonist: 32*

What do the screens show for `CC(C)(C)c1ccc(NC(=O)C2=CC=CN3CCS(=O)(=O)N=C23)cc1`?
TRHR agonist: 0; TRHR PAM: 6; D1 antag: -8; D1 potentiator: 0; D1 agonist: 3

What do the screens show for `Cc1ccc(Cl)cc1NC(=O)CCS(=O)(=O)c1ccc2c(c1)n(C)c(=O)c(=O)n2C`?
TRHR agonist: -1; TRHR PAM: 24; D1 antag: -35*; D1 potentiator: 0; D1 agonist: 2

Results for Cc1cccc(OCCCCNCc2ccccc2)c1 ?
TRHR agonist: 0; TRHR PAM: -2; D1 antag: 15; D1 potentiator: -3; D1 agonist: 8

How did CCCCOc1ccc(Cn2c(=O)sc3ccccc32)cc1OC do in these assays?
TRHR agonist: 1; TRHR PAM: -12; D1 antag: -9; D1 potentiator: -5; D1 agonist: 10

Results for CCN(CC)CCCNC(=O)Cn1cnc2ccc(S(=O)(=O)N3CCC(C)CC3)cc2c1=O ?
TRHR agonist: 0; TRHR PAM: -6; D1 antag: -39*; D1 potentiator: -5; D1 agonist: 2

What do the screens show for `COc1ccc(C(=O)Nc2nc(-c3nnn(-c4ccc(C(C)C)cc4)c3C)ns2)cc1`?
TRHR agonist: 1; TRHR PAM: 9; D1 antag: 6; D1 potentiator: 7; D1 agonist: 5

What do the screens show for `CCNC(=S)Nc1ccc(Cl)c(C(F)(F)F)c1`?
TRHR agonist: 1; TRHR PAM: -2; D1 antag: -32*; D1 potentiator: -6; D1 agonist: 20

How did O=C(/C=C/c1ccc(Cl)cc1Cl)Nc1cccc(S(=O)(=O)NC2=NCCC2)c1 do in these assays?
TRHR agonist: 1; TRHR PAM: 12; D1 antag: -31*; D1 potentiator: -8; D1 agonist: 8

What do the screens show for `COc1ccccc1CNC(=O)CCCN1C(=O)CSc2c1c(C)nn2-c1ccccc1`?
TRHR agonist: 0; TRHR PAM: 4; D1 antag: 14; D1 potentiator: -4; D1 agonist: 1

Results for CCC(C)c1ccc(NC(=O)COC(=O)CCNC(=O)c2ccco2)cc1 (stereo not drawn) ?
TRHR agonist: 0; TRHR PAM: 4; D1 antag: -17; D1 potentiator: -2; D1 agonist: 4
